The nature of test [1]: P. berghei load reduction in hepatocytes – cell-based, HepG2, luciferase luminescence, HepG2 viability, primary screen (AID 624349; in the data active = parasite load remaining mostly below about 12%, no sharp cut-off; inactive = mostly above about 10%;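 also: 100% = mean of DMSO negative control wells on the same plate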). Conditions: P. berghei liver stage in HepG2, luciferase luminescence, concentration not given here; parasite load remaining: stronger effect = lower value; viability: measured here: HepG2 viability without parasites.
Test [2] in a line: Wnt pathway potentiators raising nuclear beta-catenin – imaging, WNT3A-conditioned medium, mouse C2C12, NPC library, primary screen (AID 1117326; in the data active = nuclear beta-catenin stimulation mostly above about 4.2%, no sharp cut-off; inactive = mostly below about 10%). The conditions noted are these: stronger effect = higher value.
The nature of test [3]: stimulators of insulin release from INS-1E, primary screen, cell-based, 5 mM glucose, NPC library (AID 1117329;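 active = compound raises insulin release from rat beta cells at 5 mM glucose, no numeric limit stated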). The conditions noted are these: rat INS-1E insulin secretion, at 10 µM, stronger effect = higher value.
Test [4] is described as follows: growth inhibition of GSK3B-pretreated HCT116 cells – cell-based, CellTiter-Glo, 0.2 to 20 µM (AID 1117336;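 active = compounds lowering colon cancer cell viability after pretreatment blocking the GSK3B kinase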). Conditions: HCT116 viability after GSK3B inhibitor, at 20 µM, stronger effect = higher value.
Test [5] can be described thus: inhibition of endothelial tube formation, primary screen, imaging, VEGF stimulated, CD31 staining, tube area, NPC library (AID 1117340;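 active = compound that reduces growth-factor-driven endothelial tube area in a mixed cell culture, no cutoff stated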). Conditions: VEGF-stimulated ADSC/ECFC co-culture, at 10 µM, stronger effect = higher value.
A short description of test [6]: GLP1 release stimulators, primary, NCI-H716, NPC library (AID 1117341;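 active = compound raises GLP1 secretion from the human gut endocrine cells, with no numeric limit stated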). Conditions: NCI-H716 cells, at 10 µM, stronger effect = higher value.
The nature of test [7]: HCT116 colon cancer cell growth inhibition, primary screen, CellTiter-Glo luminescence, NPC library (AID 1117342;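 active = compounds that lower survival of HCT116 colon cancer cells in the luminescence readout, no numeric limit stated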). The conditions noted are these: at 20 µM (top of the series).
Test [8] can be described thus: reduced SW480 viability measured with CellTiter-Glo, NPC library, primary (AID 1117343;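 active = compounds that lower viability of the colon cancer cells in the luminescence readout, with no numeric limit stated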). The conditions noted are these: CellTiter-Glo luminescence; at 20 µM (top of the series) unless noted.
The nature of test [9]: NPC library primary testing for decreased DLD-1 cell viability via CellTiter-Glo (AID 1117346;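 active = compounds that lower survival of DLD-1 colon cancer cells in the luminescence readout, no cutoff given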). Conditions: DLD-1 viability, CellTiter-Glo luminescence; at 20 µM (top of the series).
Test [10] in a line: EMT-state selective cytotoxicity in co-culture – imaging, PC-3E GFP, TEM4-18 mCherry, primary screen (AID 1345086;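 active = compounds killing one labelled cell type while sparing the other, by normalised counts and ratio limits, not self-fluorescent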;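 as to all read-outs here: cells exposed to compound for 72 h before imaging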;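 as to red/green cell ratio (normalised): normalised mesenchymal count divided by normalised epithelial count so high means epithelial killing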). The conditions noted are these: PC-3E GFP / TEM4-18 mCherry co-culture, imaging cell counts, at 1 µM; for red/green cell ratio (normalised): actives lie on both sides, counts scaled to control wells, 1 = unselective.
Test [11] can be described thus: viability loss with induced miR-34 in A549 – imaging, A549 dox-inducible miR-34, nuclei and caspase counts, primary screen (AID 1347080;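 active = compounds whose cell count with miR-34 switched on is under 0.7 times the count with it off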). Conditions: A549 miR-34 inducible, Hoechst nuclei count, 48 h.
Test [12] is described as follows: MELAS cybrid and Rieske KO viability enhancers – cell-based, MELAS cybrids, Rieske KO mouse fibroblasts, CellTiter-Glo, primary screen (AID 1508586).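 Also: z relative to plate mean and SD of compound and empty wells.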 The conditions noted are these: low glucose.
Test [13] has as its target NAD(+) hydrolase SARM1 (Homo sapiens) (UniProt Q6SZW1). Description: blocking NAD cleavage by SARM1 SAM-TIR – cell lysate, NAD-Glo luminescence (AID 1508614;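 active = compound whose remaining NAD level is above about 45 nM, limit read from the data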;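 also: higher remaining NAD means stronger inhibition of SARM1 NADase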). Conditions: SAM-TIR HEK293T lysate NADase, at 1 µM, stronger effect = higher value.
The nature of test [14]: compounds altering viability of human ES cells (AID 493140; call rule not given here;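 also: cells exposed to compounds for four days before counting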). Conditions: human embryonic stem cell survival screen; stronger effect = higher value.
[15] abbreviates: measured here: epithelial PC-3E GFP cell survival.
Where [16] appears, read: measured here: mesenchymal TEM4-18 mCherry cell survival.
The mark [17] stands for this setting: stronger effect = lower value, cell number ratio, induced over uninduced.
The mark [18] stands for this setting: measured here: relative caspase fold change +Dox/-Dox.
The mark [19] stands for this setting: measured here: total cells with miR-34 induction, stronger effect = lower value.
The mark [20] stands for this setting: measured here: total cells without miR-34 induction.
Where [21] appears, read: MELAS cybrid survival, CellTiter-Glo 48 h, stronger effect = higher value.
Where [22] appears, read: Rieske KO mouse fibroblast survival, CellTiter-Glo 72 h.

Each structure is given as a SMILES string. “And” between values parts separate entries of the source, which are not always exact repeats. Equal entries are not always repeated. The source made the active and inactive calls.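 The calls were made as follows, unless noted: active = mean z-score across replicates of 1.96 or higher in either the MELAS or the Rieske mutant cell line; inactive = the rest.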

Chain of NAD(+) hydrolase SARM1 (Homo sapiens) (Q6SZW1 whole entry, looked up): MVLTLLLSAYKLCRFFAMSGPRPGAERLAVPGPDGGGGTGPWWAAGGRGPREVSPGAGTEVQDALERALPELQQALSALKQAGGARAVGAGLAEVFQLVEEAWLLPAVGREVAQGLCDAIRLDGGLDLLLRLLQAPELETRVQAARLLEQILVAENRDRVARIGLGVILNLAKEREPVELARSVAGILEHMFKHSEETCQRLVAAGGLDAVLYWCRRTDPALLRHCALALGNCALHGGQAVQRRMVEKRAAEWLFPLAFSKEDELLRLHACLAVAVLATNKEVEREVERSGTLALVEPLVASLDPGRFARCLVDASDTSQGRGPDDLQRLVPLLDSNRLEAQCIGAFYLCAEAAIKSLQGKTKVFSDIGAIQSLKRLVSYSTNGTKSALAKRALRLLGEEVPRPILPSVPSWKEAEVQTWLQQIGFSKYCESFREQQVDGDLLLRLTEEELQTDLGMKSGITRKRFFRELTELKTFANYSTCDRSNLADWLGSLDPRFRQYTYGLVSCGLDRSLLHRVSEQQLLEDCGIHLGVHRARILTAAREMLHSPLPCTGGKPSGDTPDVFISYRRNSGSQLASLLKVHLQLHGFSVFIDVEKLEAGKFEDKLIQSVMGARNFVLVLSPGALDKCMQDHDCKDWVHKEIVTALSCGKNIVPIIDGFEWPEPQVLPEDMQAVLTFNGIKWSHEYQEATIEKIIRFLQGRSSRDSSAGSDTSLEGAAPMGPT

On to `CC1CCc2c(N3CCC(O)CC3)c(F)cc3c(=O)c(C(=O)O)cn1c23` (stereo unspecified), for which, in test [1], the parasite load remaining is 84.8% (inactive) and 5.38% (inactive). The viability in test [1] was 88.5% and 76.5%. The nuclear beta-catenin stimulation in test [2] (at 10 µM) is 0% (inactive); in test [2] (stimulation, at 2 µM), 0.1%. Besides, the insulin secretion stimulation in [3] was 1.15% (inactive). Moreover, the viability decrease in [4] was 74.1% (active). Also, the tube area decrease in [5] was -22.8% (inactive). For the same compound, in [6], the GLP1 secretion stimulation was 4% (inactive). The inhibition of viability in test [7] is 59% (active). Besides, the figures for the viability decrease (inhibition) in [8] and in test [9] were 37.2% (inactive) and 5.4% (inactive), respectively. The red/green cell ratio (normalised) in [10] is 0.89 (inactive). For the same compound, the normalised cell number in test [10] (setting [15]) is 0.98; in test [10] (setting [16]), 0.87. Moreover, the fold change was 0.9 (inactive) and 0.988 (inactive) and 0.927 (inactive) in test [11] (setting [17]); 0.795 and 0.525 and 0.967 in test [11] (setting [18]). Further, the cell count in [11] (setting [19]) is 8750 and 7880 and 9830; in [11] (setting [20]), 9720 and 7980 and 10600. The z-score was -0.315 (inactive) and -0.705 (inactive) and 0.586 (inactive) in [12] (setting [21]); -0.0888 and -0.895 and -0.392 in [12] (setting [22]). The remaining NAD in test [13] is 10 nM (inactive).
As for `CC(C(=O)O)c1ccc2c(c1)Cc1cccnc1O2` (stereo unspecified), in test [1], the parasite load remaining is 27% (inactive). Moreover, the viability in test [1] was determined as 105%. Besides, the nuclear beta-catenin stimulation in test [2] (at 10 µM) was 0.4% (inactive); in [2] (stimulation, at 2 µM), -0.1%. Also, the insulin secretion stimulation in test [3] was 4.3% (inactive). Besides, in [4], the viability decrease was -8.3% (inactive). Besides, the tube area decrease in [5] was -14.8% (inactive). In test [6], the GLP1 secretion stimulation was -2.7% (inactive). Besides, in test [7], the inhibition of viability was -12% (inactive). Besides, the viability decrease (inhibition) was 18.6% (inactive) in [8] and 9.3% (inactive) in test [9]. The red/green cell ratio (normalised) in [10] is 0.99 (inactive). For the same compound, the normalised cell number in [10] (setting [15]) turned out to be 0.91; in [10] (setting [16]), 0.9. The fold change in test [11] (setting [17]) was 1 (inactive) and 0.866 (inactive); in [11] (setting [18]) it was 0.334 and 1.75. For the same compound, the cell count in [11] (setting [19]) is 3140 and 9560; in test [11] (setting [20]), 3140 and 11000. Also, the z-score was -0.199 (inactive) and 0.41 (inactive) and -0.18 (inactive) in test [12] (setting [21]); 0.0831 and 0.15 and -0.741 in test [12] (setting [22]). In addition, the remaining NAD in test [13] was 10 nM (inactive).
In the case of `CCC1NC(=O)c2cc(S(N)(=O)=O)c(Cl)cc2N1` (stereo unspecified), in test [14], the survival is 5.17 (inactive). In addition, the parasite load remaining in [1] is 89.6% (inactive). In [1], the viability was 77.9%. For the same compound, the nuclear beta-catenin stimulation in [2] (at 10 µM) was 1.2% (inactive); in test [2] (stimulation, at 2 µM), 2.9%. In [3], the insulin secretion stimulation is -1.7% (inactive). The viability decrease in test [4] was -8.4% (inactive). Besides, the tube area decrease in test [5] is 2.1% (inactive). In addition, the GLP1 secretion stimulation in test [6] is 8.6% (inactive). Also, the inhibition of viability in test [7] was -5.7% (inactive). In addition, the viability decrease (inhibition) in test [8] is -10.9% (active); in test [9] it was -14% (inactive). In addition, the red/green cell ratio (normalised) in [10] was 0.98 (inactive). Moreover, the normalised cell number in test [10] (setting [15]) came out at 1.22; in [10] (setting [16]) it was 1.2. For the same compound, the values for the fold change in test [11] (setting [17]) and in test [11] (setting [18]) were 0.92 (inactive) and 0.404, respectively. The cell count in test [11] (setting [19]) was found to be 8110; in test [11] (setting [20]) it was 8810. Besides, the z-score in test [12] (setting [21]) is -1.3 (inactive); in test [12] (setting [22]), -1.37. For the same compound, the remaining NAD in test [13] is 10 nM (inactive).
With `CN1C(=O)OC(C)(C)C1=O`, the survival in test [14] was 8.08 (inactive). Besides, in [1], the parasite load remaining was 83.9% (inactive) and 86.8% (inactive) and 50.6% (inactive). For the same compound, the viability in [1] is 107% and 78.1% and 129%. The nuclear beta-catenin stimulation in test [2] (at 10 µM) is 1.4% (inactive); in [2] (stimulation, at 2 µM) it was -0.1%. The insulin secretion stimulation in test [3] was 1% (inactive). The viability decrease in test [4] is 31.5% (inactive). The tube area decrease in test [5] was 13.2% (inactive). In addition, the GLP1 secretion stimulation in test [6] is -0.3% (inactive). For the same compound, in test [7], the inhibition of viability is 28% (inactive). Moreover, the viability decrease (inhibition) in test [8] was 54.4% (active); in test [9], 87.4% (active). In [10], the red/green cell ratio (normalised) was 0.94 (inactive). Also, the normalised cell number in [10] (setting [15]) worked out at 0.96; in test [10] (setting [16]), 0.9. The fold change in [11] (setting [17]) was 0.862 (inactive) and 0.885 (inactive); in test [11] (setting [18]) it was 1.14 and 3.65. Moreover, the cell count in test [11] (setting [19]) was 9130 and 11500; in test [11] (setting [20]), 10600 and 13000. Further, the z-score was 0.482 (inactive) in [12] (setting [21]) and -0.121 in test [12] (setting [22]). Further, the remaining NAD in [13] is 10 nM (inactive).

For the origin of these results see PubChem BioAssay.
